ALR H2O2 inh = inhibitors of human ALR sulfhydryl oxidase, primary screen, biochemical, H2O2 detection, HRP-luminol luminescence, single point; purified ALR, DTT oxidation; inhibition, % (test concentration not listed); 290,000 tested, 3.8% active; AID 485317, 2010;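 active = mean replicate inhibition above about 79%, with every replicate also reaching it, limit read from the data; inconclusive = only one of the two criteria met; inactive = mean below limit and not every replicate reaching it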
Target sequence (P55789 whole entry, looked up): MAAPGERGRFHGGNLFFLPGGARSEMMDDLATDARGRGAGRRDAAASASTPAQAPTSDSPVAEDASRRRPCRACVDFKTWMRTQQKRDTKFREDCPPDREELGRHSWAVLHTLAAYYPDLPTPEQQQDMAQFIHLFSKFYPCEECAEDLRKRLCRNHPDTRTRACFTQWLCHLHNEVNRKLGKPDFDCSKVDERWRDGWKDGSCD
HIF act = HIF pathway transcriptional activators, primary screen, cell-based, U2OS HRE-luciferase, luminescence; activation, % at 7.5 µM (by protocol); 300,000 tested, 0.32% active; U2OS HRE-luciferase reporter; normalized: DMSO 0%, desferrioxamine 100%; AID 1910, 2009;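 active = mean activation of at least 10% of the iron chelator positive control signal, with at least half of replicates also reaching 10%; inconclusive = mean and replicate majority disagree about reaching 10%; inactive = mean and most replicates under 10%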
AI-2 QS mod = Vibrio harveyi AI-2 quorum sensing modulators, primary screen, JMH597 strain, luminescence/OD600 ratio | Vibrio harveyi JMH597 AI-2 luminescence/OD600 ratio, 9 h; hits give low values; strain lacks LuxN and CqsS sensors; 0 = neutral-control median | activity change, % at 7.5 µM | 300,000 tested, 0.4% active; in the data active = activity change below about -75%, passing the limit was not always enough; inconclusive = no clear call, values can overlap the other calls;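 note: luminescence divided by OD600 gain over 9 h not by final OD600 alone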
SUMO Mot1 rescue = yeast Mot1-301 growth rescue at high temperature, primary screen, SUMOylation pathway inhibitor project, S. cerevisiae, ATP luminescence, 38.5C. 320,000 tested, 1% active. growth rescue, % at 18.8 µM. S. cerevisiae Mot1-301 growth rescue; percent above DMSO median, 100 means doubled;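 active = every valid replicate shows activation above 250% relative to neutral control wells; inactive = the rest, any valid replicate at or below 250%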;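 note: OY570 slx delta 5 strain wells were the positive control but not used for scaling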
Active calls of the source: *; ? = inconclusive; / = no result given; + = active, no number. Shown are actives, neighbours in structure and some others; about 4.8% of the full set was active somewhere.

SMILES	ALR H2O2 inh	HIF act	AI-2 QS mod	SUMO Mot1 rescue
O=C(NC1CC1)C1CCN(S(=O)(=O)c2ccc(Cl)c([N+](=O)[O-])c2)CC1	-5.5	/	/	1.7
Cc1nn(CC(=O)Nc2nnc(CC(=O)N3CCCC3)s2)c(=O)c2ccccc12	1.1	-1.3	4.8	-9.2
Nc1ccc(-c2nc3cc(N)ccc3o2)cc1	92.7*	0.2	16.2	-14.0
COc1nc(N(C)C)nc(N(C#N)S(=O)(=O)c2ccc(C)cc2)n1	-3.7	0.3	/	4.3
O=C1CCCCN1CCC(=O)N1CCCC(Nc2ccccc2)C1 (stereo unspecified)	4.3	-0.2	1.3	1.6
Cc1ccc(Nc2nc(Cl)nc(N(C)C#N)n2)cc1	97.1*	0.0	4.6	642.4
Cc1ccc(CNC(=O)CS(=O)Cc2nc(-c3cccs3)oc2C)cc1 (stereo unspecified)	99.4*	-0.3	11.3	-3.6
CCc1ccc(C(=O)COC(=O)c2ccccc2OC)cc1	-17.0	2.5	17.8	-1.0
COc1ccc(-c2csc(NC(=O)CSc3nc(C)nc4sc(C(=O)O)c(C)c34)n2)cc1	99.0*	-0.2	52.8	-20.5
COc1cc(/C=N/Nc2ncc(C(F)(F)F)cc2Cl)cc(OC)c1O	98.8*	0.3	16.2	-2.4
COc1ccc(CNC(=O)Nc2ccc(C)c(C)c2)cc1	-1.2	0.4	-63.1	-2.4
Cc1c(N=C/C=C/c2ccccc2)c(=O)n(-c2ccccc2)n1C	63.5	0.0	21.0	3.0
CC1(C)CC(=O)C=C(Nc2ccccc2N)C1	98.7*	0.1	23.0	9.8
CCOC(=O)C1CCN(C(=O)CN(c2ccc(OC)cc2)S(=O)(=O)c2c(C)nn(C)c2C)CC1	/	-0.5	-5.0	-25.5
CCC1(C)OC(=O)N2CCc3c(C)[nH]c4c(C)ccc(c34)C21C (stereo unspecified)	98.4*	-0.2	10.4	-7.0
COc1ccccc1C(NC(C)=O)c1c(O)ccc2ccc(O)cc12 (stereo unspecified)	94.5*	0.0	9.1	-17.5
S=c1[nH]ncn1/N=C/c1cccs1	97.0*	-0.3	18.9	33.4
COc1ccc(NC(=O)CN(C)C(=O)c2c(-c3c(F)cccc3Cl)noc2C)cc1	-3.1	0.6	1.4	687.7*
O=C(CSc1nnc(-c2c[nH]c3ccccc23)o1)NCC1CCCO1 (stereo unspecified)	-9.2	/	/	285.5*
O=C1CCCCCN1Cc1nnc(SCc2nc3ccccc3s2)n1-c1ccccn1	/	5.2	39.8	4.8
COC(=O)N/N=C/c1cc(Br)ccc1O	-4.3	0.1	18.7	-13.0
CCCCn1c(N)c(N(CCOC)C(=O)COC(=O)COc2c(C)cccc2C)c(=O)[nH]c1=O	-10.9	-0.2	30.6	1.3
Cc1ccccc1CN(C)Cc1cc(=O)oc2c(C)c(C)ccc12	-2.3	0.1	22.3	10.2
CCOC(=O)c1c(C)n(C(=O)c2ccco2)c(=O)n1C(=O)c1ccco1	96.8*	-0.2	18.3	7.7
Cn1c(=O)n(CCOc2ccccc2Cl)c2ccccc21	-3.8	2.6	20.5	-6.4
SMILES	ALR H2O2 inh	HIF act	AI-2 QS mod	SUMO Mot1 rescue
Cc1nn(C(=O)c2ccccc2)c2c1C(=O)CC(C)(C)C2	52.0	1.6	27.2	494.9*
CCCCCc1ccc(C2=NNC(=O)CC2)cc1	-11.4	1.2	-89.5*	4.0
O=[N+]([O-])c1ccccc1/C=N/n1c(C(F)(F)F)n[nH]c1=S	94.9*	3.9	22.4	-1.6
COc1cccc(/C=N/Nc2nc3ccccc3[nH]2)c1O	/	11.0*	-0.9	-18.7
N#Cc1c(-c2ccccc2)nc(SCC(=O)Nc2nnc(C(F)(F)F)s2)[nH]c1=O	15.2	-0.5	18.0	-8.6
CN(CC(=O)Nc1cccc(F)c1)C(=O)c1ccccc1Sc1ccccc1C#N	-4.6	/	/	9.4
CCN(CC)c1ccc(NS(=O)(=O)c2ccc3c(c2)oc(=O)n3C)c(C)c1	98.7*	1.2	10.9	4.0
Cc1cccc(/N=C/c2c(O)[nH]c3ccccc23)n1	41.8	2.2	17.1	8.3
COc1ccc(N(C(=O)CCl)C(C(=O)NCCc2ccccc2)c2cccs2)cc1Cl (stereo unspecified)	3.5	-5.1	17.2	263.6*
COc1cc(/C=N/Nc2cc(C)nc(N)n2)ccc1O	97.7*	1.5	-6.8	-11.0
CC(=O)Nc1cccc(N2CCCC2=O)c1	99.5*	-0.5	5.9	-27.0
Cc1oc(-c2ccccc2F)nc1CS(=O)CC(=O)NCc1ccccn1 (stereo unspecified)	99.2*	0.0	5.0	-7.2
Cc1c(NC(=O)CSCc2ccc(Cl)cc2Cl)cccc1C(=O)O	98.2*	3.2	-1.8	-4.6
CC(Oc1ccc(Br)cc1)C(=O)Nc1ccc(N2CCOCC2)cc1N1CCOCC1 (stereo unspecified)	20.2	-1.5	-3.1	-0.5
Cc1nn(Cc2ccccc2)c2c1C(c1cccnc1)C(C#N)=C(N)O2 (stereo unspecified)	94.6*	-0.2	5.0	/
CCOC(=O)c1ccc(N(C(=O)CNC(=O)c2ccco2)C(C(=O)NCC2CCCO2)c2ccc(OC)c(OC)c2)cc1 (stereo unspecified)	1.6	-1.4	6.3	-15.5
O=S(=O)(c1cccc(C(F)(F)F)c1)N1CCN(S(=O)(=O)c2ccc3c(c2)OCCO3)CC1	-7.3	/	/	4.3
CC(C)Oc1ccc(/C(O)=C2/C(=O)C(=O)N(CCN3CCNCC3)C2c2cccc([N+](=O)[O-])c2)cc1 (stereo unspecified)	6.8	1.1	/	2.0
O=C(CC1SC(=NCc2ccccc2)NC1=O)Nc1ccccc1 (stereo unspecified)	-8.3	-0.1	-0.9	+
Cc1cc(N2CCOCC2)nc(N)n1	/	-1.1	10.6	5.0
Cc1csc(SCC(=O)Nc2cc([N+](=O)[O-])ccc2F)n1	2.7	/	/	-1.1
COc1ccc(Cc2nc(-c3ccc(Br)cc3)no2)cc1	/	/	-76.0*	-0.9
CNC(=S)NNc1nncc2ccccc12	106.1*	-0.1	21.6	-10.0
Cn1c(SCC(=O)Nc2ccccc2F)nc2c(c1=O)SCC2	87.8*	-0.1	-7.6	-0.2
OCCNc1nc(Nc2ccc(O)cc2)nc2ccccc12	98.8*	-0.3	11.8	209.5
CC(=O)c1ccc(NS(=O)(=O)c2ccccc2)cc1	-3.1	-0.4	22.4	-2.3
